Bioassay records: PubChem BioAssay, University of Kansas High Throughput Screening Laboratory
mHTT-CaM PPI inh – inhibitors of human mutant huntingtin-calmodulin interaction | P42858 | AlphaScreen His-mHTT/GST-CaM binding, luminescence | inhibition, % at 15 µM | 3.6% of 190,000 active | AID 1671202
Pf apPOL block – Pf-apPOL DNA polymerase inhibition; Recombinant Pf-apPOL, molecular beacon fluorescence, 1.5 h; inhibition, % at 10 µM; 0.25% of 210,000 active; AID 1794808
Large screens that a line does not name were inactive. Only a selection was taken, and hits are over-represented in it overall. Rule as the data show it: active = inhibition above about 50%; inactive = the rest.

COc1ccc(N(CC(=O)Nc2ccc(OCc3ccccc3)cc2)S(C)(=O)=O)cc1OC	none
COc1cc(OC)c2c(-c3ccccc3)cc(=O)oc2c1C(CC(=O)N1CCN(c2ccccc2)CC1)c1ccc(N(C)C)cc1 (stereo not drawn)	mHTT-CaM PPI inh 58
CCOC(=O)C1CCc2sc(NC(=O)Cc3sc(C)nc3C)nc21 (stereo not drawn)	none
Cc1ccc(Nc2nc(-c3ccc(F)cc3)cs2)cc1C	mHTT-CaM PPI inh 98
Cn1c(=O)c(N2CCN(C(=O)COc3cccc(Cl)c3)CC2)nc2ccncc21	none
COc1ccc(C2=NN(C(=O)CN3CCOCC3)C(c3ccc(F)cc3)C2)cc1 (stereo not drawn)	none
CCOC(=O)N1CCN(C(=O)CN(Cc2ccccc2)S(=O)(=O)c2ccc(F)cc2)CC1	none
CCc1ccc(C2=C/C(=C\c3ccc(C)o3)C(=O)O2)cc1	mHTT-CaM PPI inh 69
Cc1ccc(-c2nc(C(=O)NC3CCCC3)cs2)n1C	none
Cc1ccccc1C(=O)c1cn[nH]c1-c1ccccc1O	none
Cc1cc(C)nc(-n2nc(C)c3c2NC(=O)CC3c2ccc3ccccc3c2)n1 (stereo not drawn)	mHTT-CaM PPI inh 70
COc1cc(O)c(C(CC(=O)N2CCCC2)c2ccc3c(c2)OCO3)c(OC)c1 (stereo not drawn)	none
O=C(Cn1c(-c2ccccc2Cl)nc2ccccc2c1=O)Nc1ccc(F)c(Cl)c1	mHTT-CaM PPI inh 100.0
Cc1ccc(COC[C@H](CC(C)C)N2CCN(C(=O)c3cccc(C(F)(F)F)c3)CCC2=O)cc1	mHTT-CaM PPI inh 91
Cc1ccc(C2=NN3C(C2)c2ccccc2OC3c2ccccc2)o1 (stereo not drawn)	none
Cc1ccc(C)n1-c1ccc(Cl)c(C(=O)NN)c1	none
COc1ccc(C)cc1NC(=O)c1cc(S(=O)(=O)NC2CCCC2)ccc1F	none
CNC(=O)c1cc(Nc2nnc(-c3ccc(C)c(S(N)(=O)=O)c3)c3ccccc23)ccc1OC	none
Cc1ccc(-n2nnc(C(=O)O)c2-c2ccccn2)c(F)c1	none
COc1cc(/C=C2/C(=O)N(c3cccc(Cl)c3)N=C2C)c([N+](=O)[O-])cc1OC	mHTT-CaM PPI inh 62
O=C(Nc1ccc2c(c1)OCO2)N1CC2CCCN2c2ccccc21 (stereo not drawn)	mHTT-CaM PPI inh 81
Cc1oc(C2CCN(C(=O)c3cccc(F)c3)CC2)nc1C(=O)N1CCCC1	none
CC(=O)N1CCc2ccccc2C1C(=O)NCC1CCCO1 (stereo not drawn)	none
CCN(CCCNS(=O)(=O)c1ccc(Cl)s1)c1cccc(C)c1	mHTT-CaM PPI inh 65
Cc1ccccc1NC(=O)c1c(O)c2cccnc2n(-c2cccc(F)c2)c1=O	none
Cc1ccc(CNC(=O)N2CCc3nc4cc(-c5ccccc5Cl)[nH]n4c(=O)c3C2)cc1	mHTT-CaM PPI inh 53
CC1(C)Cc2ccccc2C(C2=NC(C)(C)Cc3ccccc32)=N1	none
O=C1Nc2ccc(Br)cc2/C1=C/c1ccc(O)cc1	mHTT-CaM PPI inh 100
CC(=O)c1c(C)oc2c1c1c(c3ccccc32)OCN(C2CCCCC2)C1	none
COc1ccc(NC(=O)C2CC2)c2ncccc12	none
COc1ccc(C2=NN(C(=O)CN(C)C(C)=O)C(c3ccc(Cl)cc3)C2)cc1 (stereo not drawn)	none
CCN(CC)c1ncc2c(n1)CCC(C(=O)N1CCN(Cc3ccc(C)c(C)c3)CC1)C2 (stereo not drawn)	none
COc1ccc(/C=C2/C(=O)N(c3ccc(C(=O)O)cc3)N=C2C)cc1[N+](=O)[O-]	none
O=C(Nc1ccccc1[N+](=O)[O-])c1ccc(Cl)c(S(=O)(=O)NCc2ccco2)c1	Pf apPOL block 54
COc1ccc(C(c2c(O)cc(C)oc2=O)c2c(O)cc(C)oc2=O)cc1OC	none
COc1ccc(C=CC(=O)c2cc(C)ccc2O)c(OC)c1	mHTT-CaM PPI inh 67
O=C(Cc1cccc(F)c1)N1CCC(Nc2ncnc3c2CCC3)C1 (stereo not drawn)	none
CC(=O)C1=C(C)NC(SCC(=O)c2cccc(Cl)c2)=C(C#N)C1c1sccc1C (stereo not drawn)	Pf apPOL block 100
Fc1ccc(CN2CCN(c3ncccn3)CC2)c(F)c1	none
Cn1ccc2c(-c3cccc4ccccc34)cc3c(c21)C1CCC3O1 (stereo not drawn)	none
O=C(Cc1ccc(Br)cc1)Nc1ncc([N+](=O)[O-])s1	none
CC(Oc1ccc(Cl)cc1Cl)C(=O)Nc1ccncc1 (stereo not drawn)	none
Cc1ccc(NC(=O)CSc2nc3n(n2)C(=O)C(=O)N3)cc1	Pf apPOL block 93.6
O=C(Nc1c2c(nn1-c1ccc(F)cc1)CSC2)c1ccco1	mHTT-CaM PPI inh 79.0
Brc1cnc(N2CCN(C(c3ccccc3)(c3ccccc3)c3ccccc3)CC2)nc1	none (no result: mHTT-CaM PPI inh)
CC(C)C1C(=O)N(Cc2cn(CC3CCCCC3)nn2)CCS(=O)(=O)N1Cc1ccc(-c2ccncc2)cc1 (stereo not drawn)	mHTT-CaM PPI inh 54
CC(CCC(=O)N=Nc1c(O)[nH]c2ccc(Br)cc12)C1CCC2C3C(O)CC4CC(O)CCC4(C)C3CCC12C (stereo not drawn)	mHTT-CaM PPI inh 63
Cc1nccn1CCNC(=O)c1ccco1	none
O=C(Nc1c(Cl)cccc1Cl)c1noc2c1CCCCC2	none
O=C(/C=C/c1cccc([N+](=O)[O-])c1)Nc1ccccn1	none
O=C(NCCCn1ccnc1)c1cc(-c2ccc(Cl)s2)nc2ccccc12	mHTT-CaM PPI inh 50
Cc1ccccc1C(=O)Nc1ccc(C(C)C)cc1	none
O=[N+]([O-])c1ccc(-c2nc(C=Nc3cccc(F)c3)c(O)o2)cc1	none
CCOC(=O)c1ccccc1NC(=O)CSc1n[nH]c(=O)c2cc(-c3ccco3)nn12	none
CN(c1cc2c(c3c1ccn3C)C1CCC2O1)C1CCCCC1 (stereo not drawn)	mHTT-CaM PPI inh 59
CC(=O)Nc1cccc(N2CC(C(=O)Nc3c(C)cc(C)cc3C)CC2=O)c1 (stereo not drawn)	none
O=C(Cc1ccccc1)N1CCc2c(nc3cc(-c4ccccc4Cl)[nH]n3c2=O)C1	none
Cc1cc(O)c(C=Nc2cc(Cl)ccc2O)cc1C	mHTT-CaM PPI inh 52.0
CCCCCCN1C[C@H](n2cc(C3CC3)nn2)[C@@H](O)C[C@@H]1c1ccc(C)cc1	mHTT-CaM PPI inh 77
Cc1ccc(C2CC(c3ccc(Cl)cc3)n3nnnc3N2)cc1 (stereo not drawn)	mHTT-CaM PPI inh 54
CCOC(=O)C(C)Oc1ccc2c(c1)OC(=Cc1ccc(OC)cc1OC)C2=O (stereo not drawn)	none
Nc1nc(CSc2ncccn2)nc(Nc2ccccc2)n1	none
O=C(Nc1cc(NC(=O)c2cc(Cl)ccc2Cl)ccc1Cl)c1ccccc1	none
Brc1cccc(CN2CCC(N3CCCCCC3)CC2)c1	Pf apPOL block 70
CCCC(C)C(=O)N(C)c1ccccc1 (stereo not drawn)	none
O=C(O)CCC(=O)Nc1nc(-c2ccc(Cl)c(Cl)c2)cs1	none
COc1ccc2cc3cc(C(=O)Nc4ccccc4F)oc3nc2c1	none
CN(C)/C=C/c1c(C=O)c2cc([N+](=O)[O-])ccc2n1C	mHTT-CaM PPI inh 100
CC(C)c1c(C(=O)O)nnn1-c1ccc(F)c(F)c1	none
CCOc1cc(CN2CCN(Cc3ccccc3[N+](=O)[O-])CC2)ccc1OC	none
Cc1ccccc1CSCC(=O)Nc1ccc(F)cc1F	none
